# Source: PubChem BioAssay
# CYP2C9 inh: inhibitors of human CYP2C9; P11712; CYP2C9 Supersomes, luciferin-H conversion, luminescence; inhibition, % at 5 µM; hit rate 20% among 96,000;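 active = blocking of liver enzyme CYP2C9 beyond about 50% at 5 µM, limit read from the data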
# Target sequence (P11712 whole entry, looked up): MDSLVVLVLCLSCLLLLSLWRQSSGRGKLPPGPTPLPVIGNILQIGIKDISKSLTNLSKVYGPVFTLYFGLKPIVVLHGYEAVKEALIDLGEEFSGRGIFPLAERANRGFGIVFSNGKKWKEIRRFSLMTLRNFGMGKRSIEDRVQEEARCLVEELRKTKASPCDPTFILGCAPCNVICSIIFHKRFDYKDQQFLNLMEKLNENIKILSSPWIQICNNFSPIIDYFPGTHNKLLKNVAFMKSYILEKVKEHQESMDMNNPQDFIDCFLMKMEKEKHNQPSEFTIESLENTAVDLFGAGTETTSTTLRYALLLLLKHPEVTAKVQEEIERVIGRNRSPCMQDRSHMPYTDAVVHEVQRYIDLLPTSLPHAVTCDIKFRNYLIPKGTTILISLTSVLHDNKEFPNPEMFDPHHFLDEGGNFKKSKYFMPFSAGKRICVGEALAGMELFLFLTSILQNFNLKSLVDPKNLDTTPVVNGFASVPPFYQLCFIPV
# CYP2C19 inhib: human CYP2C19 inhibition; P33261; CYP2C19 Supersomes, luciferin-H EGE luminescence, 30 min; inhibition, % at 5 µM; hit rate 21% among 96,000;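 active = CYP2C19 inhibition above a set limit at 5 µM in the primary screen, cut at about 50% in these data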
# PLAP act: activates human placental alkaline phosphatase; purified PLAP enzyme, luminescent substrate read-out; hits give high values; hit rate 1.2% among 96,000; activation fold at 20 µM; P05187; in the data active = activation fold above about 2
# CYP2C19 activ: increases human CYP2C19 enzyme activity. AID 1025. 96,000 tested, under 10 active. activation factor at 5 µM. recombinant CYP2C19, luciferin-H EGE luminescence; hits give high values; 0 = fully inhibited enzyme, 1 = untreated enzyme. P33261;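 active = activation factor of at least 2 at 5 µM in the primary screen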
# CYP2C9 act: activators of human CYP2C9; P11712; recombinant CYP2C9, luciferin-H conversion, luminescence; hits give high values; factor 1 = untreated enzyme, 0 = blocked; activation factor at 5 µM; hit rate 1.4% among 96,000; AID 1024;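 active = activation factor of 2 or more for CYP2C9 at a 5 µM dose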
# Hits are given with their value; – = inactive. Rows were chosen to be rich in hits. Some 31% of all compounds tested hit in one or more screens of this group.
SMILES,CYP2C9 inh,CYP2C19 inhib,PLAP act,CYP2C19 activ,CYP2C9 act
O=C1CN(c2nc3ccccc3n3cnnc23)CC(=O)N1CCc1ccccc1,62,–,–,–,–
COc1ccc(OC)c(N(CC(=O)Nc2ccc(NC(C)=O)cc2)S(C)(=O)=O)c1,–,–,–,–,–
CCCCc1ccc(NS(=O)(=O)c2cccs2)cc1,59,–,–,–,–
O=C(O)CCc1c(C(=O)O)[nH]c2ccccc12,54,–,–,–,–
CCOCCCNc1nc2ccccc2[nH]1,–,–,–,–,–
Cc1cccc(-c2noc(CCC(=O)Nc3ccccc3)n2)c1,75,92,–,–,–
COc1ccc(N2C(=O)CN=C2Nc2nc(C)cc(C)n2)cc1OC,–,–,–,–,–
COc1c2ccc(C(=O)NCCCCc3ccccc3)cc2nn1C,–,–,–,–,–
Fc1ccccc1N1CCN(C(c2cccs2)c2nnnn2CCc2ccccc2)CC1 (stereo unspecified),57.3,69.6,–,–,–
NC(=O)NC(c1ccccc1)c1ccccc1,–,80,–,–,–
CC1CCCC(C)N1CC(O)COCC1COc2ccccc2O1 (stereo unspecified),–,–,–,–,–
CCn1nnc(-c2ccccc2NS(=O)(=O)c2ccc(S(=O)(=O)N(C)C3CCCCC3)cc2)n1,84,–,–,–,–
Cc1occc1-c1nnc(SCC(N)=O)n1Cc1ccccc1,–,–,–,–,–
COc1ccc2cc(CN(C(=O)Nc3ccccc3OC)C3CCCC3)c(=O)[nH]c2c1,51,–,–,–,–
CCOC(=O)N1CCN(C(=S)NCCOC)CC1,–,–,–,–,–
COc1cc(C)nc(N2CCCC(C(=O)Nc3cc(Cl)ccc3OC)C2)n1 (stereo unspecified),–,84.4,–,–,–
COc1ccccc1NCc1nnc(SCC(=O)N/N=C/c2ccco2)n1-c1ccc(Cl)cc1Cl,–,–,–,–,–
CCCCCCn1c(COc2ccccc2F)nnc1SCC(=O)N1c2ccccc2NC(=O)C1(C)C,–,–,–,–,–
Cc1ccc(CC23CN4CCN(CC(C4)C2O)C3)c(C)c1 (stereo unspecified),–,–,–,–,–
COC(=O)c1ccc(Sc2ccccc2NS(=O)(=O)c2ccc(OC)cc2)nc1,–,–,–,–,–
Cc1cccc(C(=O)NC(=S)Nc2ccc(S(=O)(=O)N3CCN(C)CC3)cc2)c1,71,79,–,–,–
COc1ccc(-c2nnc3sc(COc4ccccc4)nn23)cc1,–,–,–,–,–
FC(F)Oc1ccc(NC(=S)NN2CCOCC2)cc1,–,–,–,–,–
CCCCOc1ccc(S(=O)(=O)Nc2cc(OC)ccc2OC)cc1,74,86,–,–,–
Cc1ccc(NC(=O)c2ccc(CSc3nnc(-c4ccncc4)n3C)cc2)cc1,66,–,–,–,–
SMILES,CYP2C9 inh,CYP2C19 inhib,PLAP act,CYP2C19 activ,CYP2C9 act
C#CCOC(=O)c1ccccc1C(=O)N(CC)CC,–,–,–,–,–
COc1ccccc1NC(=O)c1ccc(CN2CCOCC2)cc1,–,–,–,–,–
CCOC(=O)NC(NC(=S)Nc1ccccc1[N+](=O)[O-])C(Cl)(Cl)Cl (stereo unspecified),93,98,–,–,–
CCCS(=O)(=O)c1c(S(=O)(=O)CCC)c2c(N)cccn2c1C(=O)c1ccc(F)cc1,68,66,–,–,–
COc1ccc(N2C(N)=C(C#N)C(c3cccnc3)C3=C2CC(C)(C)CC3=O)cc1 (stereo unspecified),55.9,–,–,–,–
O=C(Nc1ccccc1C(=O)Nc1ccc2c(c1)OCO2)c1ccco1,97.3,50.6,–,–,–
O=C(Cc1ccc(NS(=O)(=O)c2ccc(F)cc2)cc1)NCc1ccccc1,94.3,75.5,–,–,–
Cc1ccc(C(=O)ONc2ccc(N=O)cc2)cc1,93,–,–,–,–
COc1ccc(NC(=O)C(C)Oc2ccc(/C(C)=N\O)cc2)cc1 (stereo unspecified),66,81,–,–,–
Cc1nc(=O)c(-c2ccccc2)c(C)n1CCCCCC(=O)O,–,–,–,–,–
